Assay results: PubChem BioAssay (NCATS)
Results filed as inconclusive are left out. Where a call stands in place of a potency, no number is given. Values without a mark were called inactive. Active and inactive are the calls of the source. Calls come from the whole dose curve; as a rule, active = well fitted curve in the direction sought with a large enough effect; inconclusive = small, poorly fitted or top-dose-only effect, or another doubt; inactive = no such curve, though single readings can be large; an effect the other way counts as inactive or inconclusive.

What was measured:
[1] = target: Aldehyde dehydrogenase, mitochondrial (Homo sapiens) (UniProt P05091); test: qHTS for Inhibitors of the Aldehyde Dehydrogenase Family (ALDH2) Primary screen (AID 2061308); note: nearly all actives have a fitted effect of over 55% in size
[2] = target: Retinaldehyde dehydrogenase 3 (Homo sapiens) (UniProt P47895); test: qHTS for Inhibitors of the Aldehyde Dehydrogenase Family (ALDH1A3) Primary screen (AID 2061315)

## Cc1cc2c(s1)c1cnn(Cc3ccc(F)c(Cl)c3)c(=O)c1n2C
[1]
  Potency: inactive
[2]
  Potency: inactive

## Cc1cc(C)n2ncc(C(=O)Nc3ccc(C(F)(F)F)cc3)c2n1
[1]
  Potency: inactive
[2]
  Potency: inactive

## O=C1NS(=O)(=O)c2cscc21
[1]
  Potency: inactive
[2]
  Potency: inactive

## O=C(CSc1nc(-c2ccc(F)cc2)nc2c1Cc1ccccc1O2)Nc1ccc(F)cc1
[1]
  Potency: inactive
[2]
  Potency: inactive

## Cc1cnc(-c2ccccc2CO)nc1NCc1ccc(-c2cccnc2)cc1
[1]
  Potency: inactive
[2]
  Potency: inactive

## CC(=O)c1ccc(N2CCN(S(=O)(=O)c3ccc4c(c3)CC(C)N4C(C)=O)CC2)cc1 (stereo unspecified)
[1]
  Potency: inactive
[2]
  Potency: inactive

## Oc1cccc2cc(-c3ccccc3)cnc12
[1]
  Potency: inactive
[2]
  Potency: inactive

## CC(C)CC(=O)c1c(O)cc2c(c1O)C(CC(C)C)C1=C(O2)C(C)(C)C(=O)C(C)(C)C1=O (stereo unspecified)
[1]
  Potency: inactive
[2]
  Potency: inactive

## Cc1cccc(CNc2ncnc3ccc(-c4ccc5c(ccn5C)c4)cc23)c1
[1]
  Potency: inactive
[2]
  Potency: inactive

## CC(C)Oc1cccc(-c2csc(N3CCC(C(N)=O)CC3)n2)c1
[1]
  Potency: inactive
[2]
  Potency: inactive

## COc1ccc(-c2nc3ccccc3c(=O)n2Cc2ccco2)cc1COc1c(C)cccc1C
[1]
  Potency: inactive
[2]
  Potency: inactive

## CC(C)(C)NC(=O)Nc1nnc(-c2ccncc2)s1
[1]
  Potency: inactive
[2]
  Potency: inactive

## Cc1cc2c(s1)c1cnn(Cc3ccc(Cl)c(F)c3)c(=O)c1n2C
[1]
  Potency: inactive
[2]
  Potency: inactive

## O=C(N[C@H]1CCCc2c1cnn2-c1ccc(F)cc1F)c1ccccn1
[1]
  Potency: inactive
[2]
  Potency: inactive

## COc1ccccc1-c1nc(NCc2ccc(-c3cccnc3)cc2)c2ccccc2n1
[1]
  Potency: inactive
[2]
  Potency: inactive

## CCOc1ccc(CCNC(=O)c2cc3sccc3n2Cc2cccc(C)c2)cc1OCC
[1]
  Potency: inactive
[2]
  Potency: inactive

## CCN(C)c1ncnc2ccc(-c3ccc4c(c3)OCO4)cc12
[1]
  Potency: inactive
[2]
  Potency: inactive

## CN1[C@@H]2CC[C@H]1CC(OC(c1ccccc1)c1ccccc1)C2 (stereo partly specified)
[1]
  Potency: inactive
[2]
  Potency: inactive

## Cc1ccc(S(=O)(=O)Nc2cnccc2C(=O)Nc2cccc3ccccc23)cc1
[1]
  Potency: inactive
[2]
  Potency: inactive

## COc1cccc(C2c3c(ncn(-c4ccc(Br)cc4)c3=N)Oc3ccc4ccccc4c32)c1 (stereo unspecified)
[1]
  Potency: inactive
[2]
  Potency: inactive

## CCCn1c(C)nc2c(N3CCC(N(C)C)C3)nc(C)nc21 (stereo unspecified)
[1]
  Potency: inactive
[2]
  Potency: inactive

## C#CCOc1cc(C2=Nn3c(nnc3-c3cccc(OCC(C)=O)c3)SC2)ccc1OC
[1]
  Potency: inactive
[2]
  Potency: inactive

## COc1cccc(CNc2ccc(S(=O)(=O)Nc3nccs3)cc2)c1O
[1]
  Potency: inactive
[2]
  Potency: inactive

## CC(=O)O[C@@H]1C[C@]2(C)[C@@]3(CCC4[C@@]5(C)CC[C@H](O[C@@H]6O[C@H](C(=O)O)[C@@H](O)[C@H](O[C@@H]7O[C@H](CO)[C@H](O)[C@H](O)[C@H]7O[C@@H]7O[C@@H](C)[C@H](O)[C@@H](O)[C@H]7O[C@@H]7OC[C@](O)(CO)[C@H]7O)[C@H]6O[C@@H]6O[C@H](CO)[C@H](O)[C@H](O)[C@H]6O)C(C)(C)C5CC[C@]42C)O[C@@H](O)[C@]12C3CC(C)(C)[C@@H](OC(=O)/C=C/c1ccc(O)c(O)c1)[C@@H]2OC(=O)/C=C/c1ccccc1 (stereo partly specified)
[1]
  activity change, negative = inhibition: 3.11% [at 11.2 µM]
[2]
  activity change, negative = inhibition: 17.4% [at 11.2 µM]

## O=c1c2ccccc2nc2sc(Nc3cccc4ccccc34)nn12
[1]
  Potency: inactive
[2]
  Potency: inactive

## O=C(Cc1ccc2ccccc2c1)Nc1ccc(S(=O)(=O)Nc2nccs2)cc1
[1]
  Potency: inactive
[2]
  Potency: inactive

## O=c1[nH]c(CCl)nc2sc3c(c12)CCC3
[1]
  Potency: inactive
[2]
  Potency: inactive

## CC[C@H](C)[C@H](NC(=O)[C@H]([C@@H](C)CC)N(C)C(C)=O)C(=O)N[C@H](C(=O)N[C@@H](CC(C)C)C(=O)[C@@]1(C)CO1)[C@@H](C)O
[1]
  Potency: inactive
[2]
  Potency: inactive

## Cc1cc(NS(=O)(=O)c2ccc(NC(=O)CCc3ccc(Cl)c(Cl)c3)cc2)no1
[1]
  Potency: inactive
[2]
  Potency: inactive

## O=[S+]([O-])(/C=C/c1nc(Nc2cc(F)cc(F)c2)c2ncn(CC(F)F)c2n1)c1ccccc1
[1]
  Potency: inactive
[2]
  Potency: inactive

## CCCCC1CCC(C(=O)Nc2ccc(S(=O)(=O)Nc3nccs3)cc2)CC1 (stereo unspecified)
[1]
  Potency: inactive
[2]
  Potency: inactive

## Cc1cc(NS(=O)(=O)Cc2ccc(NC(=O)Cc3ccc(Cl)c(Cl)c3)cc2)no1
[1]
  Potency: inactive
[2]
  Potency: inactive

## O=C(c1ccc[nH]1)c1cc(Cl)ccc1NC(=O)[C@@H]1CCCN1
[1]
  Potency: inactive
[2]
  Potency: inactive
